Experiment [1] concerns the target Myc proto-oncogene protein (Homo sapiens) (UniProt P01106). Nature of the experiment: ATG_Myc_CIS: Attagene CIS-FACTORIAL HepG2 Assay for human Myelocytomatosis (Myc) Proto-Oncogene Transcription Factor (AID 2282990). Particulars: HepG2, Attagene cis-reporter transcription factor activity; actives raise or lower the signal. The method in brief:
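HepG2 cells transiently transfected with multiple cis-promoter-driven reporter transcription units, so endogenous TF activity is read. After 24 h compound exposure, reporter mRNA was quantified by RT-PCR, 6-FAM labelling, HpaI digestion and capillary electrophoresis; bidirectional fit versus DMSO.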

A short description of experiment [2]: ATG_NF_kB_CIS: Attagene CIS-FACTORIAL HepG2 Assay for human Nuclear Factor Kappa B (NF-kB) (AID 2282991). Particulars: HepG2 Attagene cis-factorial NF-kB reporter mRNA; actives raise or lower the signal. In a few lines: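 Fluorescence of labelled RT-PCR products separated by capillary electrophoresis gives reporter mRNA levels from transfected HepG2 cells exposed 24 h; values are fitted in both directions relative to DMSO.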

Experiment [3] can be described thus: ATG_NRF2_ARE_CIS: Attagene CIS-FACTORIAL HepG2 Assay for human Nuclear Factor Erythroid 2 Related Factor 2 (NFR2) response to Antioxidant Response Elements (ARE) (AID 2282992). Particulars: HepG2 Attagene ARE/NRF2 reporter, transcription factor activity; actives raise or lower the signal. The method in brief:
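HepG2 cells transiently transfected with multiplexed cis-element reporter constructs, 24 h after chemical dosing; reporter mRNA quantified by RT-PCR, fluorescent primer extension, HpaI digestion and capillary electrophoresis. Bidirectional fit relative to DMSO.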

Experiment [4] is described as follows: ATG_Oct_MLP_CIS: Attagene CIS-FACTORIAL HepG2 Assay for human Octamer-Binding Transcription Factor (Oct) (AID 2282993). To be noted: HepG2 Attagene cis-factorial Oct reporter, mRNA; actives raise or lower the signal. The method in brief: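 Readout is reporter transcript level from RT-PCR with fluorescent primer extension and capillary electrophoresis, fitted in both directions against DMSO. Transfected HepG2 reporter units report endogenous factor activity after 24 h dosing.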

The target in experiment [5] is Cellular tumor antigen p53 (Homo sapiens) (UniProt P04637). The experiment is described as follows: ATG_p53_CIS: Attagene CIS-FACTORIAL HepG2 Assay for human p53 Transcription Factor (AID 2282994). To be noted: HepG2 p53 cis-element reporter, Attagene mRNA; actives raise or lower the signal. In a few lines:
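HepG2 cells transiently transfected with cis-regulated multiple reporter transcription units, dosed 24 h. Reporter mRNA measured by RT-PCR, 6-FAM primer extension, HpaI digestion and capillary electrophoresis; bidirectional fit relative to DMSO.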

Experiment [6] deals with human Peroxisome Proliferator-activated Receptor delta (PPARd), PPARD (gene 5467) (UniProt Q03181). The experiment is described as follows: ATG_PPARd_TRANS: Attagene TRANS-FACTORIAL HepG2 Assay for human Peroxisome Proliferator-activated Receptor delta (PPARd) (AID 2283002; active = hit-call score of the fitted dose curve at least 0.9, where 1 is the maximum). In a few lines: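 HepG2 cells transiently transfected with multiplexed GAL4-UAS reporter units and exogenous chimeric NR-Gal4 proteins; 24 h compound exposure. Reporter mRNA measured by RT-PCR, 6-FAM labelling, HpaI digestion and capillary electrophoresis; gain of signal versus DMSO.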

In experiment [7] the target is Peroxisome proliferator-activated receptor gamma (Homo sapiens) (UniProt P37231). Nature of the experiment: ATG_PPARg_TRANS: Attagene TRANS-FACTORIAL HepG2 Assay for human Peroxisome Proliferator-activated Receptor-gamma (PPARg) (AID 2283007; active = hit-call score of the fitted dose curve at least 0.9, where 1 is the maximum). In a few lines: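 Twenty-four hours after chemical dosing of transiently transfected HepG2 cells, isolated RNA was converted to cDNA, reporter sequences amplified and 6-FAM-labelled, then HpaI-digested and analysed by capillary electrophoresis. Signal increase against DMSO was fitted.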

The target in experiment [8] is human Peroxisome Proliferator-activated Receptor alpha (PPARa), PPARA (gene 5465) (UniProt Q07869). Nature of the experiment: ATG_PPARa_TRANS: Attagene TRANS-FACTORIAL HepG2 Assay for human Peroxisome Proliferator-activated Receptor alpha (PPARa) (AID 2283001; active = hit-call score of the fitted dose curve at least 0.9, where 1 is the maximum). The method in brief:
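HepG2 cells transiently transfected with multiplexed GAL4-UAS reporter units and chimeric NR-Gal4 constructs were dosed for 24 h. Reporter mRNA was measured by RT-PCR with fluorescent labelling and capillary electrophoresis; gain of signal fitted against DMSO.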

Experiment [9] addresses human Retinoic Acid Receptor beta (RARb), RARB (gene 5915) (UniProt P10826). Nature of the experiment: ATG_RARb_TRANS: Attagene TRANS-FACTORIAL HepG2 Assay for human Retinoic Acid Receptor beta (AID 2283004; active = hit-call score of the fitted dose curve at least 0.9, where 1 is the maximum). The method in brief:
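HepG2 cells transiently transfected with multiplexed GAL4-UAS reporter units expressing chimeric NR–Gal4 fusions; 24 h compound exposure. Reporter mRNA quantified by RT-PCR, 6-FAM labelling, HpaI digestion and capillary electrophoresis; gain-of-signal fitted against DMSO baseline.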

For experiment [10], the target named is Retinoic acid receptor alpha (Homo sapiens) (UniProt P10276). The experiment is described as follows: ATG_RARa_TRANS: Attagene TRANS-FACTORIAL HepG2 Assay for human Retinoic Acid Receptor alpha (RARa) (AID 2283005; active = hit-call score of the fitted dose curve at least 0.9, where 1 is the maximum). In a few lines: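 HepG2 cells transiently transfected with multiple reporter units expressing chimeric RARα-GAL4 fusion, with GAL4-UAS-driven reporters. After 24 h compound exposure, reporter mRNA induction quantified by RT-PCR and capillary electrophoresis with fluorescent labeling; gain-of-signal fitted relative to DMSO control.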

For experiment [11], the target named is Nuclear receptor subfamily 1 group I member 2 (Homo sapiens) (UniProt O75469). Nature of the experiment: ATG_PXR_TRANS: Attagene TRANS-FACTORIAL HepG2 Assay for human Pregnane X Receptor (PXR) (AID 2283008; active = hit-call score of the fitted dose curve at least 0.9, where 1 is the maximum). In a few lines: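 HepG2 cells transiently transfected with GAL4-UAS reporter units and PXR-Gal4 chimera, exposed 24 h. Reporter mRNA quantified by RT-PCR, fluorescent labelling, HpaI digestion and capillary electrophoresis; gain of signal vs DMSO.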

The target in experiment [12] is human Retinoic Acid Receptor gamma (RARg), RARG (gene 5916) (UniProt P13631). Nature of the experiment: ATG_RARg_TRANS: Attagene TRANS-FACTORIAL HepG2 Assay for human Retinoic Acid Receptor gamma (RARg) (AID 2283009; active = hit-call score of the fitted dose curve at least 0.9, where 1 is the maximum). In a few lines: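 HepG2 cells transiently transfected with multiplexed reporter units expressing chimeric RARg-GAL4 and GAL4-UAS-driven reporters; 24 h compound exposure. Reporter mRNA quantified by RT-PCR with fluorescent labelling and capillary electrophoresis; gain-of-signal fitted relative to DMSO baseline.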

The target in experiment [13] is human RAR-related Orphan Receptor beta (RORb), RORB (gene 6096) (UniProt Q92753). Nature of the experiment: ATG_RORb_TRANS: Attagene TRANS-FACTORIAL HepG2 Assay for human RAR-related Orphan Receptor beta (RORb) (AID 2283010; active = hit-call score of the fitted dose curve at least 0.9, where 1 is the maximum). The method in brief:
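HepG2 cells were transiently transfected with multiplexed GAL4-UAS reporter units expressing chimeric nuclear receptor–GAL4 proteins, then dosed for 24 h. Reporter mRNA was quantified by RT-PCR with fluorescent labelling and capillary electrophoresis; gain of signal was fitted relative to DMSO.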

Records with an inconclusive call do not appear. Calls of active or inactive are those of the source. The calls were made as follows, unless noted: active = hit-call score of the fitted dose curve at least 0.9, where 1 is the maximum; inactive = score below 0.9.

Chain of human Retinoic Acid Receptor beta (RARb), RARB (gene 5915) (P10826 whole entry, looked up, the tested form may be a part): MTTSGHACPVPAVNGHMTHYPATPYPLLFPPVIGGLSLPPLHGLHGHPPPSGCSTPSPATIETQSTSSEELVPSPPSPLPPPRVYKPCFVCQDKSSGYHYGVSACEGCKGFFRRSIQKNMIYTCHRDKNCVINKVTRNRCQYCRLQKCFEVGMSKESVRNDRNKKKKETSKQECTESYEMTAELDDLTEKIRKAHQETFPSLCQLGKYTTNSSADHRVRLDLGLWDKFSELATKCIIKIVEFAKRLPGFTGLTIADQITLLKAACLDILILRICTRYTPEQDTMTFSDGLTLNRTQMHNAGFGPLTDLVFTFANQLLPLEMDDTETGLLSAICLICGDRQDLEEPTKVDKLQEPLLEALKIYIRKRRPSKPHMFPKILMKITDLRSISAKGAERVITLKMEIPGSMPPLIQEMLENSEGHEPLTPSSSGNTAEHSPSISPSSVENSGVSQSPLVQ
Chain of human Retinoic Acid Receptor gamma (RARg), RARG (gene 5916) (P13631 whole entry, looked up, the tested form may be a part): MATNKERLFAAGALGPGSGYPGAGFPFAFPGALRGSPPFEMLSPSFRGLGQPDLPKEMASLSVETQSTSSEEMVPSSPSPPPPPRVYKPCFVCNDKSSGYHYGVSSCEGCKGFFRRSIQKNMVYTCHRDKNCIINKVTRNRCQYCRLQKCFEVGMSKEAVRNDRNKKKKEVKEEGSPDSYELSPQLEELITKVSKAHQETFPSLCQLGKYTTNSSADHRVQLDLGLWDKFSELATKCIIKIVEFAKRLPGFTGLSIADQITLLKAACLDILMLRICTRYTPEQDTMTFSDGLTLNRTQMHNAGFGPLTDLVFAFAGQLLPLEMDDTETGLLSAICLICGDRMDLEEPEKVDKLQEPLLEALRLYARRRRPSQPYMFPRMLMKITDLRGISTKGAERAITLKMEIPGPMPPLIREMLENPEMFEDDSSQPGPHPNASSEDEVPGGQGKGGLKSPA
Chain of Peroxisome proliferator-activated receptor gamma (Homo sapiens) (P37231 whole entry, looked up): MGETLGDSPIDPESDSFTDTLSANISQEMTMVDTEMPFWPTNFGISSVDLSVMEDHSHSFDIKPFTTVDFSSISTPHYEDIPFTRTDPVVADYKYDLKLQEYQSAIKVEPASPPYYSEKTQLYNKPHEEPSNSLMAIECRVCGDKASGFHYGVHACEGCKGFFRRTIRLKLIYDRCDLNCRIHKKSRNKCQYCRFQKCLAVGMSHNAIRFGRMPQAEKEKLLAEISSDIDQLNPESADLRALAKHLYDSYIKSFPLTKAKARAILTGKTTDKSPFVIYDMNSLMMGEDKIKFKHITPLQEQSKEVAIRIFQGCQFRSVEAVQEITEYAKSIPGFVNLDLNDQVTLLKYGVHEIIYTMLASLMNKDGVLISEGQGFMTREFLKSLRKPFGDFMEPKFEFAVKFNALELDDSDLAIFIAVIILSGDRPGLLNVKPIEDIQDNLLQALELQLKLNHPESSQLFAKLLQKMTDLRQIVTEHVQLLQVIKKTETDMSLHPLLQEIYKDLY
Chain of human Peroxisome Proliferator-activated Receptor delta (PPARd), PPARD (gene 5467) (Q03181 whole entry, looked up, the tested form may be a part): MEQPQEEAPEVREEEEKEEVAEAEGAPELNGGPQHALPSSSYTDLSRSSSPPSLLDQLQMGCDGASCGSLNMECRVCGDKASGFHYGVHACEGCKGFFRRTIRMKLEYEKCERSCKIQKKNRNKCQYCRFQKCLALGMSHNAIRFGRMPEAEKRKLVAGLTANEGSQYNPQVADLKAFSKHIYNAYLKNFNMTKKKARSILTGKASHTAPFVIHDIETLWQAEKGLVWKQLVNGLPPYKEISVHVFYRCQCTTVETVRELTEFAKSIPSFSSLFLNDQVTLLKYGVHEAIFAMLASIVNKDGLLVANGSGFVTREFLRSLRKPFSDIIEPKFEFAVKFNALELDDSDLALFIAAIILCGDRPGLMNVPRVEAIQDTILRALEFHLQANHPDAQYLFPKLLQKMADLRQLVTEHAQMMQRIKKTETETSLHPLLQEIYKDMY
Chain of Nuclear receptor subfamily 1 group I member 2 (Homo sapiens) (O75469 whole entry, looked up, the tested form may be a part): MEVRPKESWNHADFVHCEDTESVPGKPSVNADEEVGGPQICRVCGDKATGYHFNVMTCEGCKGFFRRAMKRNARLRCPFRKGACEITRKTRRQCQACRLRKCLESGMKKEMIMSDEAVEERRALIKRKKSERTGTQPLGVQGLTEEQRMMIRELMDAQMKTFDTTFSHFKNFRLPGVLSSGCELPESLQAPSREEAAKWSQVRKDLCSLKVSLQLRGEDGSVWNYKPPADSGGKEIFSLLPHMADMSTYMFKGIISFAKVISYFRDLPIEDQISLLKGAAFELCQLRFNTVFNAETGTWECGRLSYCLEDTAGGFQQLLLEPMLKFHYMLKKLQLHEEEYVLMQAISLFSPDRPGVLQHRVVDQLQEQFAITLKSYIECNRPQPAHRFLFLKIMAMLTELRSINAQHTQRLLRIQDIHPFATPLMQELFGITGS
Chain of Myc proto-oncogene protein (Homo sapiens) (P01106 whole entry, looked up): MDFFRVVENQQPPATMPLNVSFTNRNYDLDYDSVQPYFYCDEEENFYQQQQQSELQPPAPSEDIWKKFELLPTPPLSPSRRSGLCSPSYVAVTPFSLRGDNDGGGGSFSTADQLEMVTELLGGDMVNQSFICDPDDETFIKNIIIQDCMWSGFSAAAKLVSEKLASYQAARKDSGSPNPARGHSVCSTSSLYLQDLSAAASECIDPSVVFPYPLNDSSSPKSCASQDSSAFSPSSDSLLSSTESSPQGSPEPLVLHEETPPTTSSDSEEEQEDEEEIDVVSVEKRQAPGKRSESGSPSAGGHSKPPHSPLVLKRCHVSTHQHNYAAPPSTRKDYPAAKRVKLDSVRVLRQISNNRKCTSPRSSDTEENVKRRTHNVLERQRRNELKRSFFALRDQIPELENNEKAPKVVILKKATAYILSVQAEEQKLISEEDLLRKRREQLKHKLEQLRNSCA
Chain of Cellular tumor antigen p53 (Homo sapiens) (P04637 whole entry, looked up): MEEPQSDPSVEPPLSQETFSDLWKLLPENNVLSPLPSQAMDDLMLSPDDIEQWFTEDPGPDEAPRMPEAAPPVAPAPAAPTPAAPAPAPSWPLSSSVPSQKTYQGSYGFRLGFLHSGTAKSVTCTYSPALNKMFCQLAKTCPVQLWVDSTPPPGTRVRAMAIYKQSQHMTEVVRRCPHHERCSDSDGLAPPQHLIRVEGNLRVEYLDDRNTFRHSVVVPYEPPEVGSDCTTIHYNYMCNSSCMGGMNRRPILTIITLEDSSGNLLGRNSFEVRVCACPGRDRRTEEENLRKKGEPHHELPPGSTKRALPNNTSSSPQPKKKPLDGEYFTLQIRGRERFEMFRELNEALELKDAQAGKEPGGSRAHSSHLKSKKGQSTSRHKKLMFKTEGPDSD
Chain of human Peroxisome Proliferator-activated Receptor alpha (PPARa), PPARA (gene 5465) (Q07869 whole entry, looked up, the tested form may be a part): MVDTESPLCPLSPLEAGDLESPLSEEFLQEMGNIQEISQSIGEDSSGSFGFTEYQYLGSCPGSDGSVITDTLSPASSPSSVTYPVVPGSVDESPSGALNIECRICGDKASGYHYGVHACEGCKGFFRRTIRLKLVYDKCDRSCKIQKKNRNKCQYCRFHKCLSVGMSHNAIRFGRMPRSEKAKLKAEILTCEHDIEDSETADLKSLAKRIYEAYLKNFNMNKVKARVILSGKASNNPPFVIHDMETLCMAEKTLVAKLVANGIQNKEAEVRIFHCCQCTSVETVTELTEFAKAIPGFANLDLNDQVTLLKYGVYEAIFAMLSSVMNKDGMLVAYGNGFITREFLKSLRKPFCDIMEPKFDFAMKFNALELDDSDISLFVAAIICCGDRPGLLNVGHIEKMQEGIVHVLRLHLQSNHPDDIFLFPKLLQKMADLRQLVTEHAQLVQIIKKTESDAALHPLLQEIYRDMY
Chain of human RAR-related Orphan Receptor beta (RORb), RORB (gene 6096) (Q92753 whole entry, looked up, the tested form may be a part): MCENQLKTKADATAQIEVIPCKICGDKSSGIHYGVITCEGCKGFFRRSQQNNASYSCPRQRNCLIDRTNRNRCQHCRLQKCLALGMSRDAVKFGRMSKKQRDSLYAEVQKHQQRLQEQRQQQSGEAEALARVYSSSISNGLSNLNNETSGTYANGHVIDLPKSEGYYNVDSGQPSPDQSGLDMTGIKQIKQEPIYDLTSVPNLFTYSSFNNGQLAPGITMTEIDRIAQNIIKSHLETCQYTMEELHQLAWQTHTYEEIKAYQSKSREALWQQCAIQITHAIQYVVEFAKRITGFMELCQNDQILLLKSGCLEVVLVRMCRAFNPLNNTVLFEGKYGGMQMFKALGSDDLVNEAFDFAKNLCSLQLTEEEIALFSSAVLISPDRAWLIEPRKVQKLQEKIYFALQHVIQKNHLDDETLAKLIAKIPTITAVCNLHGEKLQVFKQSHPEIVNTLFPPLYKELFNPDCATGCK
Chain of Retinoic acid receptor alpha (Homo sapiens) (P10276 whole entry, looked up, the tested form may be a part): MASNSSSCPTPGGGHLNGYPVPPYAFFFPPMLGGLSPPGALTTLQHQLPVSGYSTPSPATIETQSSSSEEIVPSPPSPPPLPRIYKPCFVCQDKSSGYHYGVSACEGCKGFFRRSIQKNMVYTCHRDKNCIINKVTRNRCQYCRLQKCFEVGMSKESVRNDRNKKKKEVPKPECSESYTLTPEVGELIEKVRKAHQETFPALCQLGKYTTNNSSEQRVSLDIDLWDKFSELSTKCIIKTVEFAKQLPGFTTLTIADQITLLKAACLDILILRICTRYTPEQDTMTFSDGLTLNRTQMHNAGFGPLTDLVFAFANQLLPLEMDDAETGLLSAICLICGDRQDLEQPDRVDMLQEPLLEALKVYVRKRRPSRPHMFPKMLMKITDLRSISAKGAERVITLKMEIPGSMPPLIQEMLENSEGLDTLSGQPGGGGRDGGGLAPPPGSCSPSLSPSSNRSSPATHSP

As a reminder, the AC50 is the concentration at which the activity in the assay is half-maximal. With `CCCOC(=O)c1c(Cl)c(Cl)c(Cl)c(Cl)c1C(=O)OCCC`, the AC50 in experiment [1] was 100 µM (active); in [3] it was 55.3 µM (active); in [4] it was 148 µM (active); in [7], 5.66 µM (active). Further, the molecule was called inactive in experiment [2], in experiment [5] and in [6].
Consider `CCCCCCCCCCCCCCN(CCO)CCO`, for which the call in experiment [1], in experiment [2], in [4], in experiment [5], in experiment [8] and in [9] was inactive. Moreover, the outcome in experiment [10], in experiment [11] and in experiment [12] was inactive. The AC50 in experiment [3] is 11.1 µM (active).
Regarding `C[N+](C)(C)CCCCCC[N+](C)(C)C`, the outcome in experiment [1], in experiment [2], in experiment [3], in experiment [4], in experiment [5] and in [6] was inactive. Also, the molecule was classed as inactive in experiment [9], in [7] and in experiment [11].
As to `CCCCCc1ccco1`, the outcome in experiment [1], in [4], in [5] and in experiment [6] was inactive. The AC50 in experiment [2] was 54.2 µM (active); in experiment [3] it was 31.9 µM (active); in experiment [7] it was 4.11 µM (active); in experiment [11], 2.75 µM (active).
In the case of `CCc1ncc(C)[nH]1`, the outcome in [1], in experiment [3], in experiment [4], in experiment [5], in experiment [6] and in [7] was inactive. In addition, the outcome in [11] was inactive.
Consider `Nc1ccc2c(O)cc(S(=O)(=O)O)cc2c1`, for which the result in experiment [1], in experiment [3], in experiment [4], in [5], in experiment [7] and in [11] was inactive. For the same molecule, the molecule was classed as inactive in [12] and in experiment [13].
`Nc1ccccc1[N+](=O)[O-]`: the molecule was classed as inactive in [1], in experiment [2], in experiment [3], in experiment [4], in experiment [5] and in [6]. Besides, in experiment [7], the molecule was called inactive.
As for `OCC#CCO`, the outcome in experiment [1], in experiment [2], in experiment [3], in [4], in experiment [5] and in experiment [8] was inactive. The result in [9], in experiment [10] and in experiment [7] was inactive.
For `CCCC(O)C(O)CO` (centres undefined), the outcome in [1], in experiment [2], in experiment [3], in experiment [4], in [5] and in [6] was inactive. Further, the outcome in experiment [11], in experiment [12] and in [13] was inactive.

The values are drawn from PubChem BioAssay (EPA / NIEHS).
